Test results published in PubChem BioAssay (NCI).
This is part of a sample that, as a whole, favours compounds with a hit. Of some 83,000 tested, about 20% had one in any assay.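 Single-dose data. Exposure time 48 hours. Values below 10 considered active.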 Values without a mark were called inactive. Calls of active or inactive are those of the source.

What follows are compounds tested on OVCAR-4 ovarian (assay: NCI-60 one-dose screen, 48 h (100 = growth as untreated, 0 = no growth, -100 = all killed)). Conditions: 10 µM.

Compound | growth
CCCCOC(OCCCC)c1ccccc1 | 109%
O=C(O)c1cccc([N+](=O)[O-])c1O | 111%
O=C1c2ccccc2C(=O)N1OCc1ccccc1 | 105%
C[C@@H](c1ccccc1)[C@@H](C(=O)O)c1ccccc1 | 94.7%
CC1=CC(C)(C)NC(=S)N1c1ccc(S(=O)(=O)O)c2cccc(S(=O)(=O)O)c12 | 117%
CC(=O)OC(OC(C)=O)C1CCCO1 (centres undefined) | 97.9%
c1ccc2c(N3CCCCC3)ncnc2c1 | 96.8%
S=c1nn[nH]c2ccccc12 | 114%
O=[N+]([O-])c1ccc(Sc2ccncn2)c([N+](=O)[O-])c1 | 42.9%
O=c1[nH]c(O)c(/C=C2/C=Nc3ccccc32)[nH]1 | 90%
CC1OC(Oc2c(-c3ccc(O)c(O)c3)oc3cc(O)cc(O)c3c2=O)C(O)C(O)C1O (centres undefined) | 105%
Cc1ccc(O)c(C(=O)c2ccccc2)c1 | 110%
OCC1OC(OC2C(O)C(CO)OC2(CO)OC2OC(CO)C(O)C(O)C2O)C(O)C(O)C1O (centres undefined) | 100%
C[N+](C)(C)C(=O)c1ccccc1 | 115%
O=[N+]([O-])c1ccc(Cl)c(S(=O)(=O)O)c1 | 111%
Cc1cc2ccccc2c(O)c1C#N | 114%
COc1ncnc2c1cnn2C | 117%
NC(C(=O)O)c1ccc([N+](=O)[O-])cc1 (centres undefined) | 107%
CC(O)COc1ccc(-c2ccccc2)cc1 (centres undefined) | 111%
C1CNC(C2=NCCN2)=N1 | 105%

Compound | growth
CN(C)C(C)(C)CC(C)(C)C | 108%
O=[N+]([O-])c1ccc(S(=O)(=O)NN=C2CCCCC2)cc1 | 99.5%
C[C@]12CC[C@@H]3c4ccc(OCC(=O)O)cc4CC[C@H]3[C@@H]1CCC2=O | 95.8%
Nc1ncnc2[nH]ncc12 | -5.84% (active)
CCCNc1ccc(C2=NCCCN2)cc1 | 100%
O=C(N/N=C/c1ccccc1O)Nc1nn[nH]n1 | 102%
Cc1ccc(CCCC(=O)O)c(C)c1 | 97.6%
CC(=O)c1cc2c(cc1F)C(C)(C)CCC2(C)C | 103%
CN(c1ccccc1)c1ncnc2c1ncn2C | 103%
CCCCC1(CC)COC(CCC)OC1 (centres undefined) | 115%
COc1cc2c3cc1Oc1c(OC)c(OC)cc4c1C(Cc1ccc(O)c(c1)Oc1ccc(cc1)CC3N(C)CC2)N(C)CC4 (centres undefined) | 13.5%
CCC(C#N)(CC)c1ccccc1 | 113%
FC(F)(F)c1ccc2c(c1)N(CCCN1CCN(C3CC3)CC1)c1ccccc1S2 | 73.6%
CC1NC(=O)NC1CCCCCC(=O)O (centres undefined) | 112%
COS(=O)(=O)c1ccc(Br)cc1 | 107%
O=[N+]([O-])c1cccc(N=Nc2ccc(O)cc2O)c1 | 62.3%
Cc1cc(OCCO)cc(C)c1Cl | 122%
Cc1cc(O)ccc1O | 98.5%
CCOc1ccc(Br)cc1/C=N\N=C\c1cc(Br)ccc1OCC | 113%
